Results reported in the supplement of paper PMC12645437, “Orthogonal IMiD-Degron Pairs Induce Selective Protein Degradation in Cells” (ACS Chemical Biology, 2025).
Over roughly 8,300 sequences, “log2 fold change of degron read counts, EGFP-low vs EGFP+ sorted cells (limma voom), compound-induced degradation” has its median near -1.1; the highest 2% begin near 3.2. Shown is part of a subset that was picked to be rich in the highest values.

T1: CRBN, Q96SW2
T1 chain: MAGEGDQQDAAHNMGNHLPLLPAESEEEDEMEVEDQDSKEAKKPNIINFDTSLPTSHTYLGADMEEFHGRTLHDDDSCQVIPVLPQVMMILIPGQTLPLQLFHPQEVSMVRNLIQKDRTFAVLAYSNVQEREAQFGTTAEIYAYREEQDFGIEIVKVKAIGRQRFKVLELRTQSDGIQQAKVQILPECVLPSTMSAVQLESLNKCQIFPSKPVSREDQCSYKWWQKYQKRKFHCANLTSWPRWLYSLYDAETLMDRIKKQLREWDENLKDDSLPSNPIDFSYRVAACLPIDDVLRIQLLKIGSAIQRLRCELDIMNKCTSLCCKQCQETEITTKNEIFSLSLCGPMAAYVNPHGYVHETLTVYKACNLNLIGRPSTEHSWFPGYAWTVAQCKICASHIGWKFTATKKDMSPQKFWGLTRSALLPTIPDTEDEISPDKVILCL

B1: 46F_47M_49D_50V_52G_53A_54I_55F_67L_, Q9UKT9 (peptide)
chain: FMCDVCGAIFTQKGNLLRHIKL
B2: 46F_47L_49N_50I_52G_53A_54R_55F_67L_, Q9UKT9 (peptide)
chain: FLCNICGARFTQKGNLLRHIKL
B3: 46F_47N_49N_50I_52G_53A_54R_55F_67L_, Q9UKT9 (peptide)
chain: FNCNICGARFTQKGNLLRHIKL
B4: 46F_47W_49N_50I_52G_53A_54R_55F_67L_, Q9UKT9 (peptide)
chain: FWCNICGARFTQKGNLLRHIKL
B5: 46F_47Y_49N_50I_52G_53A_54R_55F_67L_, Q9UKT9 (peptide)
chain: FYCNICGARFTQKGNLLRHIKL
B6: 46F_47T_49N_50I_52G_53A_54R_55F_67L_, Q9UKT9 (peptide)
chain: FTCNICGARFTQKGNLLRHIKL
B7: 46F_47Q_49N_50I_52G_53A_54R_55F_67L_, Q9UKT9 (peptide)
chain: FQCNICGARFTQKGNLLRHIKL
B8: 46L_47H_49P_50I_52G_53F_54W_55C_67L_, Q9UKT9 (peptide)
chain: LHCPICGFWCTQKGNLLRHIKL
B9: 46F_47Q_49P_50I_52G_53H_54N_55F_67L_, Q9UKT9 (peptide)
chain: FQCPICGHNFTQKGNLLRHIKL
B10: 46L_47R_49P_50I_52G_53F_54T_55C_67L_, Q9UKT9 (peptide)
chain: LRCPICGFTCTQKGNLLRHIKL
B11: 46L_47Q_49P_50I_52G_53F_54T_55C_67L_, Q9UKT9 (peptide)
chain: LQCPICGFTCTQKGNLLRHIKL
B12: 46L_47T_49P_50I_52G_53F_54T_55C_67L_, Q9UKT9 (peptide)
chain: LTCPICGFTCTQKGNLLRHIKL
B13: 46L_47K_49P_50I_52G_53F_54T_55C_67L_, Q9UKT9 (peptide)
chain: LKCPICGFTCTQKGNLLRHIKL
B14: 46L_47M_49P_50I_52G_53F_54T_55C_67L_, Q9UKT9 (peptide)
chain: LMCPICGFTCTQKGNLLRHIKL
B15: 46L_47V_49P_50I_52G_53F_54T_55C_67L_, Q9UKT9 (peptide)
chain: LVCPICGFTCTQKGNLLRHIKL
B16: 46L_47L_49P_50I_52G_53F_54T_55C_67L_, Q9UKT9 (peptide)
chain: LLCPICGFTCTQKGNLLRHIKL
B17: 46L_47F_49P_50I_52G_53F_54T_55C_67L_, Q9UKT9 (peptide)
chain: LFCPICGFTCTQKGNLLRHIKL
B18: 46L_47A_49P_50I_52G_53F_54T_55C_67L_, Q9UKT9 (peptide)
chain: LACPICGFTCTQKGNLLRHIKL
B19: 46L_47H_49P_50I_52G_53F_54T_55C_67L_, Q9UKT9 (peptide)
chain: LHCPICGFTCTQKGNLLRHIKL
B20: 46L_47I_49P_50I_52G_53F_54T_55C_67L_, Q9UKT9 (peptide)
chain: LICPICGFTCTQKGNLLRHIKL
B21: 46L_47S_49P_50I_52G_53F_54T_55C_67L_, Q9UKT9 (peptide)
chain: LSCPICGFTCTQKGNLLRHIKL
B22: 46F_47I_49N_50Q_52G_53H_54N_55F_67L_, Q9UKT9 (peptide)
chain: FICNQCGHNFTQKGNLLRHIKL
B23: 46F_47I_49N_50Q_52G_53H_54Q_55F_67L_, Q9UKT9 (peptide)
chain: FICNQCGHQFTQKGNLLRHIKL
B24: 46F_47N_49E_50I_52G_53A_54F_55F_67L_, Q9UKT9 (peptide)
chain: FNCEICGAFFTQKGNLLRHIKL
B25: 46F_47A_49N_50I_52G_53A_54G_55F_67L_, Q9UKT9 (peptide)
chain: FACNICGAGFTQKGNLLRHIKL
B26: 46F_47W_49E_50I_52G_53R_54H_55F_67L_, Q9UKT9 (peptide)
chain: FWCEICGRHFTQKGNLLRHIKL
B27: 46F_47N_49P_50I_52G_53R_54M_55F_67L_, Q9UKT9 (peptide)
chain: FNCPICGRMFTQKGNLLRHIKL
B28: 46F_47G_49N_50Q_52G_53H_54N_55F_67L_, Q9UKT9 (peptide)
chain: FGCNQCGHNFTQKGNLLRHIKL

Molecular target: T1, CRBN, Q96SW2
Assay: log2 fold change of degron read counts, EGFP-low vs EGFP+ sorted cells (limma voom), compound-induced degradation; higher = more compound-induced degradation of the degron-EGFP fusion; degrons are variants of IKZF1/3 zinc finger 2; compound dose not given here
Conditions: Jurkat, 18 h
[1] = compound: compound 19 (5-tert-butyl-thalidomide)
[2] = compound: compound 22 (5-morpholino-thalidomide)
[3] = compound: compound 33 (diphenyl IMiD analogue)
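Further: pooled lentiviral library of zinc finger degron-EGFP fusions in mCherry-positive Jurkat cells, FACS-sorted after compound exposure, with degron abundance counted by next-generation sequencing.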

Sequence	log2 fold change of degron read counts [1]	log2 fold change of degron read counts [2]	log2 fold change of degron read counts [3]	log2 fold change of degron read counts (compound: thalidomide)
B1	-2.28	-2.09	0.171	-1.7
B2	-1.1	-1.89	-0.701	0.842
B3	1.28	0.255	-1.05	-0.266
B4	2.19	3.34	0.85	0.523
B5	1.83	2.47	-0.345	-0.644
B6	0.313	1.57	0.916	2.41
B7	-0.916	0.973	0.399	3.26
B8	1.34	1.54	2.54	1.59
B9	-2.9	-1.92	-1.21	0.375
B10	0.326	0.593	1.93	2.23
B11	1.75	2.59	2.54	3.66
B12	1.57	3.31	2.65	3.44
B13	-0.865	-1.65	-1.59	0.662
B14	-0.0285	1.97	2.76	2.79
B15	1.27	2.61	2.22	3.21
B16	0.147	0.286	1.38	2.64
B17	3.39	3.54	2.49	2.69
B18	3.68	3.23	2.51	2.61
B19	2.75	2.97	2.8	2.34
B20	0.369	2.36	2.13	2.81
B21	3.13	2.83	2.48	2.59
B22	-2.7	-3.24	-2.97	-2.3
B23	-3.84	-3.33	-2.9	-3.11
B24	0.798	-1.38	-0.734	-1.26
B25	1.91	0.962	-0.444	-0.984
B26	0.466	0.665	0.0348	-0.898
B27	-0.587	-0.626	-0.159	-0.181
B28	-2.02	-2.05	-2.04	-1.85
